# Inconclusive results are not listed. Where a call stands in place of a potency, no number is given. Calls of active or inactive are those of the source. Unless noted, calls follow the shape of the dose curve; as a rule, active = well fitted curve in the direction sought with a large enough effect; inconclusive = small, poorly fitted or top-dose-only effect, or another doubt; inactive = no such curve, though single readings can be large; an effect the other way counts as inactive or inconclusive.
# What was measured:
# [1] = biological target: Metallo-beta-lactamase type 2 (Klebsiella pneumoniae) (UniProt C7C422); test: qHTS to identify inhibitors of the New Delhi Metallo-beta-lactamase (NDM): assay validation screen against the NCATS LOPAC Collection (AID 1794843);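 also: nitrocefin turnover by NDM-1 measured as 485 nm absorbance at plateau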
# Method in brief: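 NDM-1 at 2 nM final in 50 mM HEPES pH 7.0 with 1 uM ZnSO4 and 0.01% Tween20 was preincubated with library compounds in DMSO. Nitrocefin (50 uM stock) was then added, and absorbance at 485 nm was read at the kinetic plateau.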
# [2] = NCATS anti-infectives library activity on HEK293 viability as a counter-qHTS vs the C. elegans viability qHTS (AID 1745854)
# Method in brief: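 HEK293 cells, 1500 per well, exposed 24 hr at 37C in 5% CO2 to compounds in a 1:5 titration, up to 41.7 uM final. Viability read as CellTiter-Glo luminescence after 10 min at room temperature.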
# [3] = NCATS anti-infectives library activity on the primary C. elegans qHTS viability assay (AID 1745855; calls by dose curve); details: C. elegans worm area imaging, day 7; at 41.8 µM (top of the series) unless noted
# Method in brief: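 Viability is taken from GFP fluorescence of PE254-GFP-FLuc C. elegans imaged by laser cytometry over 7 days. Ten L1 worms per well grow at 21 °C on TOP10 E. coli capsules with titrated compound; levamisole marks toxicity.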
# [4] = Viability counterscreen for antagonist of constitutive androstane receptor (CAR) against the NCATS DSHEA and TCM libraries (AID 1794837);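 also: compound exposure lasted 24 h before viability reading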
# Method in brief: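 Counterscreen performed in a 1536-well qHTS format using HepG2-CYP2B6-hCAR cells; samples titrated in the presence of 48 uM CITCO, with viability measured fluorometrically (405/540 nm) after 24 h.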
# [5] = Viability counterscreen for agonist of constitutive androstane receptor (CAR) against the NCATS DSHEA and TCM libraries (AID 1794838)
# Method in brief: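 Multiplexed counterscreen: after 24 h compound exposure with 0.75 uM PK11195, HepG2-CYP2B6-hCAR viability was quantified fluorimetrically (CellTiter-Fluor, 405/540 nm) prior to the ONE-Glo luciferase read.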
# [6] = biological target: Nuclear receptor subfamily 1 group I member 3 (Homo sapiens) (UniProt Q14994); test: Primary qHTS for agonist of constitutive androstane receptor (CAR) against the NCATS DSHEA and TCM libraries (AID 1794839);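 also: HepG2 cells expressing human CAR with a CYP2B6 reporter plus PK11195 antagonist; luciferase reporter luminescence read with ONE-Glo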
# Method in brief: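 Concentration–response screen in HepG2-CYP2B6-hCAR cells under 0.75 µM PK11195; 24 h exposure; luminescent reporter signal with multiplexed fluorescent viability.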
# [7] = HepG2 viability counterscreen (readout 2: ATP content) against the NCATS DSHEA and TCM libraries (AID 1794840);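 also: HepG2 cells exposed to substances for about 24 h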
# Method in brief: (§1)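 After HepG2 cells attach for ~4 h, substances are added and incubated ~24 h at 37C, 5% CO2. GF-AFC fluorescence then CellTiter-Glo luminescence give protease and ATP readouts.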
# [8] = HepG2 viability counterscreen (readout 1: protease activity) against the NCATS DSHEA and TCM libraries (AID 1794841);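 also: cells exposed to compounds for about 24 h before the protease read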
# Method in brief: as §1
# [9] = biological target: Catechol O-methyltransferase (Homo sapiens) (UniProt P21964); test: Confirmatory Screen for Target Class Profiling of Small Molecule Inhibitors of Methyltransferases (AID 1745852; calls by dose curve; also: potency is read from the fitted curve at half-maximal effect); details: MTase-Glo luminescence, SAH detection, recombinant enzyme; measured here: COMT max response; stronger effect = lower value
# [10] = biological target: Guanidinoacetate N-methyltransferase (Homo sapiens) (UniProt Q14353); test: as above; details: MTase-Glo luminescence, SAH detection, recombinant enzyme; activity change, negative = inhibition: at 57.3 µM (top of the series)
# [11] = biological target: Nicotinamide N-methyltransferase (Homo sapiens) (UniProt P40261); test: as above; details: MTase-Glo luminescence, SAH detection, recombinant enzyme; measured here: NNMT max response; stronger effect = lower value
# [12] = biological target: Phenylethanolamine N-methyltransferase (Homo sapiens) (UniProt P11086); test: as above; details: MTase-Glo luminescence, SAH detection, recombinant enzyme; measured here: PNMT max response; stronger effect = lower value
# Phenylethanolamine N-methyltransferase (Homo sapiens), sequence (P11086 whole entry, looked up): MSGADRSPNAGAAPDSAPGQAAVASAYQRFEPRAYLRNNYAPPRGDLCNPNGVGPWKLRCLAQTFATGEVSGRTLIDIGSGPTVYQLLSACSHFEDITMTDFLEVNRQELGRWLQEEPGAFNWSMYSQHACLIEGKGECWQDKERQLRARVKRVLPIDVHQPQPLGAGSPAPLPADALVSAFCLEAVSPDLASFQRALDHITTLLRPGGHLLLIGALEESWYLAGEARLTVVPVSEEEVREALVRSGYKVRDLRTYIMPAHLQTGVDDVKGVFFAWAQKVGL
# Nicotinamide N-methyltransferase (Homo sapiens), sequence (P40261 whole entry, looked up): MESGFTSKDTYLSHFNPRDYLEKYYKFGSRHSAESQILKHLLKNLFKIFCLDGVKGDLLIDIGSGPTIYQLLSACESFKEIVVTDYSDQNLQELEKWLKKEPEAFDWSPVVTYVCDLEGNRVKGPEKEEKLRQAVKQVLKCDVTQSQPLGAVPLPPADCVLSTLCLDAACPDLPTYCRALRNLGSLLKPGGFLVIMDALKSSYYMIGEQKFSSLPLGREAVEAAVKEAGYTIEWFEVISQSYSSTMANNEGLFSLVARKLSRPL
# Catechol O-methyltransferase (Homo sapiens), sequence (P21964 whole entry, looked up): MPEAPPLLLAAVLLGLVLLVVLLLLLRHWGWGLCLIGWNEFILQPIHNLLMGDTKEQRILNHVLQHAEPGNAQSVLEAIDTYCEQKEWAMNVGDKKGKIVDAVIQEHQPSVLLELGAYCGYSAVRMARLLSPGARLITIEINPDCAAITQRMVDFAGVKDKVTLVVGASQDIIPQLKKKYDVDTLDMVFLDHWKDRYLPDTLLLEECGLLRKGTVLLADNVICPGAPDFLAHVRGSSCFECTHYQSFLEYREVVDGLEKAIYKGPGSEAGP
# Metallo-beta-lactamase type 2 (Klebsiella pneumoniae), sequence (C7C422 whole entry, looked up): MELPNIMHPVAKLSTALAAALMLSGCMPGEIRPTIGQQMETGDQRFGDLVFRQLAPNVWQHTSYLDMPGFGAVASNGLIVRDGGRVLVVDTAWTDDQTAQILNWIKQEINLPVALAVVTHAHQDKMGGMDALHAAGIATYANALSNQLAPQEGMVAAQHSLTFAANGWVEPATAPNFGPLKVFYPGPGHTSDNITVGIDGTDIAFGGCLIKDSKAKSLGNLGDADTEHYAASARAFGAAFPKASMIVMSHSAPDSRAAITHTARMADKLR
# Nuclear receptor subfamily 1 group I member 3 (Homo sapiens), sequence (Q14994 whole entry, looked up): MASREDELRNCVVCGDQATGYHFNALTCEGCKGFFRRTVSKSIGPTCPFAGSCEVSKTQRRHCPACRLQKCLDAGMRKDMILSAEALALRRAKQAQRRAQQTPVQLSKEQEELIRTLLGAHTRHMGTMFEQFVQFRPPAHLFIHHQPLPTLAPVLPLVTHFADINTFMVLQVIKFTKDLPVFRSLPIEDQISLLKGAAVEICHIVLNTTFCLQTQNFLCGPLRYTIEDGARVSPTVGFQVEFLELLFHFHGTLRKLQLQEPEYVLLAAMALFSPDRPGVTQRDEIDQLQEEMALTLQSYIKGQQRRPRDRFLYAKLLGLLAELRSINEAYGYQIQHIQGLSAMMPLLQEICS
smiles,measurement,setting,value
N[C@@H](Cc1c[nH]c2ccccc12)C(=O)O,Potency,[1],inactive
CN1CCc2cc(Cl)c(O)cc2[C@@H](c2ccccc2)C1,Potency,[1],inactive
COc1ccc2c(c1)c(CC(=O)O)c(C)n2C(=O)c1ccccc1,Potency,[1],inactive
N[C@H]1CONC1=O,outcome,[2],inactive
same,Potency,[1],inactive
NC(=O)c1ccccc1,outcome,[2],inactive
same,outcome,[3],inactive
same,Potency,[1],inactive
NCCC1CCCC(CCN)N1 (stereo not given),Potency,[1],inactive
C=C1C[C@@]23CC[C@H]4[C@@](C)(CCC[C@@]4(C)C(=O)OC4OC(CO)C(O)C(O)C4O)[C@@H]2CC[C@]1(OC1OC(CO)C(O)C(O)C1OC1OC(CO)C(O)C(O)C1O)C3 (stereo not given in full),outcome,[4],inactive
same,outcome,[5],inactive
same,outcome,[6],inactive
same,outcome,[7],inactive
same,outcome,[8],inactive
C=CCN1CCc2c(cc(O)c(O)c2Br)[C@@H](c2ccccc2)C1,activity,[9],62%
same,"activity change, negative = inhibition",[10],5.44%
same,activity,[11],-9.94%
same,activity,[12],-1.34%
same,Potency,[1],inactive
CCc1ccc2c(-c3cccc(Cl)c3)nc(=O)n(CC)c2n1,Potency,[1],inactive
COc1ccc2c(c1)CCC1C2CC[C@@]2(C)C1CC[C@@H]2NCCCCCCN1C(=O)C=CC1=O (stereo not given in full),Potency,[1],inactive
O[Si](CCCN1CCCCC1)(c1ccc(F)cc1)C1CCCCC1 (stereo not given),Potency,[1],inactive
CC[C@@H]1Cc2cc(O)ccc2C2=C1c1ccc(O)cc1C[C@H]2CC,activity,[9],9.67%
same,Potency,[10],43.2 µM (active)
same,activity,[11],-26.8%
same,activity,[12],-50.4%
same,Potency,[1],inactive
Nc1ncnc2c1ncn2C1CCCO1 (stereo not given),Potency,[1],inactive
N#C/C(=C\c1ccc(O)c(O)c1)C(=O)NCCCNC(=O)/C(C#N)=C/c1ccc(O)c(O)c1,activity,[9],-50.9%
same,Potency,[10],4.85 µM (active)
same,activity,[11],-44.4%
same,activity,[12],-72.8%
same,Potency,[1],inactive
Nc1ccc(-c2ccc3ccccc3n2)cc1,Potency,[1],inactive
CN(C)C(=O)/N=N/C(=O)N(C)C,activity,[9],-3.94%
same,"activity change, negative = inhibition",[10],0.919%
same,activity,[11],-6.49%
same,activity,[12],-4.1%
same,Potency,[1],inactive
CCN1C(=O)C=CC1=O,outcome,[2],inactive
same,outcome,[3],inactive [at 83.3 µM]
same,Potency,[1],inactive
CC(C)[C@@H]1CC[C@@H](C)C[C@@H]1P(=O)(c1ccccc1)c1ccccc1,Potency,[1],inactive
CCCCCC(O)CCCC(=O)O (stereo not given),Potency,[1],inactive
NC/C=C\C(=O)O,activity,[9],-3.77%
same,"activity change, negative = inhibition",[10],4.36%
same,activity,[11],-7.89%
same,activity,[12],2.22%
same,Potency,[1],inactive
COc1cc(/C=C(\C#N)C(=O)c2ccc(O)c(O)c2)cc(I)c1O,activity,[9],13.9%
same,Potency,[10],24.3 µM (active)
same,activity,[11],-5.85%
same,activity,[12],1.08%
same,Potency,[1],inactive
NS(=O)(=O)c1cccc2c1c([N+](=O)[O-])cc1nc(O)c(O)nc12,activity,[9],-92.9%
same,"activity change, negative = inhibition",[10],0.0632%
same,activity,[11],-6.69%
same,activity,[12],1.61%
same,Potency,[1],inactive
Cc1ccc([N+](=O)[O-])cc1S(=O)(=O)N(C)C,Potency,[1],inactive

# Source: PubChem BioAssay (NCATS)
